About 7,900 targets were measured; listed, in parts, are those with a hit and a random draw of the rest. About 0.6% of all pairs of compound and target were hits.
How the values were obtained:
Test in all cases: log2 fold change, soluble protein after heating vs DMSO (PISA); higher = thermal stabilisation; K562 cells, 10 uM, 30 min; active = over 0.2 and 3.5 SD of the protein, either way, in both replicates (recomputed)
[1] = compound: CC[C@@H]1C(=O)N(C)c2cnc(Nc3ccc(C(=O)NC4CCN(C)CC4)cc3OC)nc2N1C1CCCC1
Procedure, shortened: (§1)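 Quantification of soluble protein used TMTpro 16plex LC-MS/MS, with channel sums equalised. Samples were the supernatant after 21,000xg for 90 min of pooled aliquots from K562 cells (2×10^6 cells/mL) treated with 10 μM compound for 30 min, heated for 3 min over 48°C-58°C, and extracted in PBS with 0.5% NP-40 at 4°C. Values, from duplicates, describe thermal stability against control samples on a log2 fold-change scale.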

volasertib = compound: CC[C@@H]1C(=O)N(C)c2cnc(Nc3ccc(C(=O)N[C@H]4CC[C@H](N5CCN(CC6CC6)CC5)CC4)cc3OC)nc2N1C(C)C [volasertib]
Procedure, shortened: as §1

[2] = compound: CC[C@H](C)N1C=C(C2=C(C=C(C=C21)C3=CN=C(C=C3)N4CCNCC4)C(=O)NCC5=C(C=C(NC5=O)C)C)C
Procedure, shortened: as §1

epoxomicin = compound: CC[C@H](C)[C@@H](C(=O)N[C@@H]([C@@H](C)O)C(=O)N[C@@H](CC(C)C)C(=O)[C@]1(CO1)C)NC(=O)[C@H]([C@@H](C)CC)N(C)C(=O)C [epoxomicin]
Procedure, shortened: as §1

[3] = compound: CCn1c(C(=O)N(C2CC2)C2CC2)cc2c3c(ncn3C)c(Nc3cc(C)n(C)n3)nc21
Procedure, shortened: as §1

[4] = compound: CCn1cc(-c2ccnc3[nH]c(-c4cccc(CN(C)C)c4)cc23)c(-c2ccc(NC(=O)N(C)C)cc2)n1
Procedure, shortened: as §1

[5] = compound: CN(C)CC(=O)Nc1ccc2[nH]c(=O)c3ccccc3c2c1
Procedure, shortened: as §1

rosiglitazone = compound: CN(CCOC1=CC=C(C=C1)C[C@H]2C(=O)NC(=O)S2)C3=CC=CC=N3 (racemic) [rosiglitazone]
Procedure, shortened: as §1

[6] = compound: CN1C2=C(C3=C1C(=O)N(N=C3)CC4=CC(=CC=C4)N)SC(=C2)S(=O)C
Procedure, shortened: as §1

[7] = compound: CN1CCC(CNc2ccc3ncc(-c4cccc(OC(F)(F)F)c4)n3n2)CC1
Procedure, shortened: as §1

saracatinib = compound: CN1CCN(CCOc2cc(OC3CCOCC3)c3c(Nc4c(Cl)ccc5c4OCO5)ncnc3c2)CC1 [saracatinib]
Procedure, shortened: as §1

sotrastaurin = compound: CN1CCN(c2nc(C3=C(c4c[nH]c5ccccc45)C(=O)NC3=O)c3ccccc3n2)CC1 [sotrastaurin]
Procedure, shortened: as §1

alvocidib = compound: CN1CC[C@H](c2c(O)cc(O)c3c(=O)cc(-c4ccccc4Cl)oc23)[C@H](O)C1 [alvocidib]
Procedure, shortened: as §1

Tubastatin A = compound: CN1CCc2c(c3ccccc3n2Cc2ccc(C(=O)NO)cc2)C1 [Tubastatin A]
Procedure, shortened: as §1

[8] = compound: CNC(=O)C1=CC=CC=C1NC2=NC(=NC=C2Cl)NC3=C(C=C(C=C3)N4CCOCC4)OC
Procedure, shortened: as §1

defactinib = compound: CNC(=O)c1ccc(Nc2ncc(C(F)(F)F)c(NCc3nccnc3N(C)S(C)(=O)=O)n2)cc1 [defactinib]
Procedure, shortened: as §1

rucaparib = compound: CNCc1ccc(-c2[nH]c3cc(F)cc4c3c2CCNC4=O)cc1 [rucaparib]
Procedure, shortened: as §1

[9] = compound: CNc1nc(-c2ccc3c(N)n[nH]c3c2)cc(N2C[C@@H](C(=O)NC3CCCCC3)CC[C@H]2C)n1
Procedure, shortened: as §1

encorafenib = compound: COC(=O)N[C@@H](C)CNc1nccc(-c2cn(C(C)C)nc2-c2cc(Cl)cc(NS(C)(=O)=O)c2F)n1 [encorafenib]
Procedure, shortened: as §1

[10] = compound: COC(=O)[C@H](CCSC)NC(=O)C1=C(C=C(C=C1)NC[C@H](CS)N)C2=CC=CC=C2
Procedure, shortened: as §1

Measured: log2 fold change

BYSL (UniProt Q13895)
Chain of UniProt Q13895 (Q13895 whole entry, looked up): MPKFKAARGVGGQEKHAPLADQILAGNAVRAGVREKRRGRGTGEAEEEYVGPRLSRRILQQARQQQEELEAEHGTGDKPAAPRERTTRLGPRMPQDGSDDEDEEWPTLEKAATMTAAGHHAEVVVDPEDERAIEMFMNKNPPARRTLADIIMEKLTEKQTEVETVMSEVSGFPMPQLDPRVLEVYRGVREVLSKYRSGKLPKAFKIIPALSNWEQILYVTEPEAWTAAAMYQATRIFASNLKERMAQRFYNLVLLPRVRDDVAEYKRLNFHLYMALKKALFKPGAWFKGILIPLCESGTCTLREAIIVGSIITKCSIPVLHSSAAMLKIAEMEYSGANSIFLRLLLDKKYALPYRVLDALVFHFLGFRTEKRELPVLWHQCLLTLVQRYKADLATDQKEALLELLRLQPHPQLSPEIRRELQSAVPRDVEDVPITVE
inactive: [1] -0.009 | volasertib -0.113 | [2] 0.072 | epoxomicin 0.118 | [3] -0.077 | [4] 0.053 | [5] 0.079 | rosiglitazone 0.045 | [6] 0.09 | [7] 0.053 | saracatinib -0.042 | sotrastaurin -0.101 | alvocidib -0.03 | Tubastatin A 0.136 | [8] 0.034 | defactinib -0.004 | rucaparib -0.004 | [9] 0.094 | encorafenib 0.034 | [10] -0.073

ATP12A isoform 2 (UniProt P54707)
active: [7] 0.242
inactive: [1] 0.081 | volasertib 0 | [2] -0.029 | epoxomicin 0.013 | [3] 0.04 | [4] -0.031 | [5] -0.047 | rosiglitazone 0.015 | [6] -0.085 | saracatinib 0.011 | sotrastaurin 0.031 | alvocidib -0.026 | Tubastatin A -0.019 | [8] 0.002 | defactinib -0.072 | rucaparib -0.027 | [9] 0.023 | encorafenib -0.015 | [10] -0.005

ASNS (UniProt P08243)
Chain of UniProt P08243 (P08243 whole entry, looked up): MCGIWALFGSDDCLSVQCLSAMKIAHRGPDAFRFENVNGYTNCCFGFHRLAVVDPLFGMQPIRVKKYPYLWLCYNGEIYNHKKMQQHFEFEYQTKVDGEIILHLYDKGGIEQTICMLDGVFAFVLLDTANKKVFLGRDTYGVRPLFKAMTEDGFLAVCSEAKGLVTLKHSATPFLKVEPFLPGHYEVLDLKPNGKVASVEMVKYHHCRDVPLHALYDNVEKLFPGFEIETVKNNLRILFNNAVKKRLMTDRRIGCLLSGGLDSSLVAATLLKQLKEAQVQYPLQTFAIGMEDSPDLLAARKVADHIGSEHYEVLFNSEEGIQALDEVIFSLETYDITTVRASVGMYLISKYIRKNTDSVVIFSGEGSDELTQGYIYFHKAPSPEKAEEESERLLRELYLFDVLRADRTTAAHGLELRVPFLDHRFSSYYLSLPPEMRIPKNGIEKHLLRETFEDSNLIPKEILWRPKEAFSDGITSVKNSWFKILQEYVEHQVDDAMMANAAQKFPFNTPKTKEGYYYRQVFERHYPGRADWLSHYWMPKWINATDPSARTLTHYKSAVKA
inactive: [1] -0.01 | volasertib 0.015 | [2] 0.008 | epoxomicin 0.021 | [3] 0.008 | [4] -0.051 | [5] -0.008 | rosiglitazone 0.003 | [6] -0.064 | [7] -0.037 | saracatinib 0.041 | sotrastaurin 0.016 | alvocidib -0.013 | Tubastatin A -0.002 | [8] -0.036 | defactinib -0.018 | rucaparib -0.017 | [9] -0.015 | encorafenib -0.009 | [10] -0.001

ATG9A (UniProt Q7Z3C6)
Chain of UniProt Q7Z3C6 (Q7Z3C6 whole entry, looked up): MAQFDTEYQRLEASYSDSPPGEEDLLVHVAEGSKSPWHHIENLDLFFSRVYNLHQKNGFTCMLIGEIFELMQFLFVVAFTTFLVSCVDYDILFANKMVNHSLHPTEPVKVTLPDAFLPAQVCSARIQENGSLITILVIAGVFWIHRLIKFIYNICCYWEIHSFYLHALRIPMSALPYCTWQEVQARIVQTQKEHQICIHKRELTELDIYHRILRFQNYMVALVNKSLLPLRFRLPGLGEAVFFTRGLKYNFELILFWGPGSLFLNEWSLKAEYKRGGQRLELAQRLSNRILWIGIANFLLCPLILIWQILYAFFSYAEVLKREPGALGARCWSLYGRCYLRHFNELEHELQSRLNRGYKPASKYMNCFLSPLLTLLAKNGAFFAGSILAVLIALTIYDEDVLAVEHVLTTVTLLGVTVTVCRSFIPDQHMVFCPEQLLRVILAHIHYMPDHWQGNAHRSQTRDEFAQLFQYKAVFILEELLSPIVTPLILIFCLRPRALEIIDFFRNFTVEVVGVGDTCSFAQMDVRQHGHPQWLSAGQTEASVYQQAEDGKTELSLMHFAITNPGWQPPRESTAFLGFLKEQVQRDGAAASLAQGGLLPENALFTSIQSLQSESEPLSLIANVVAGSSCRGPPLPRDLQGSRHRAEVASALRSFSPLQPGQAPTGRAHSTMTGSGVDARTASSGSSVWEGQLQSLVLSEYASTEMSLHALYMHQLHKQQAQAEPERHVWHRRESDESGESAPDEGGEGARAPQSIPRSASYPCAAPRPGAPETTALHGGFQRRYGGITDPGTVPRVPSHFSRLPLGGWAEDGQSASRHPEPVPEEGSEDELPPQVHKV
active: volasertib -0.326
inactive: [1] -0.019 | [2] 0.027 | epoxomicin -0.007 | [3] 0.002 | [4] -0.06 | [5] 0.018 | rosiglitazone 0.008 | [6] 0.058 | [7] -0.118 | saracatinib 0.016 | sotrastaurin -0.084 | alvocidib -0.086 | Tubastatin A 0.067 | [8] -0.029 | defactinib -0.09 | rucaparib -0.008 | [9] -0.052 | encorafenib 0.055 | [10] -0.013

BCCIP isoform 2 (UniProt Q9P287)
inactive: [1] -0.037 | volasertib -0.038 | [2] 0.044 | epoxomicin 0.019 | [3] 0.023 | [4] 0.022 | [5] 0.026 | rosiglitazone 0.021 | [6] -0.042 | [7] -0.028 | saracatinib -0.004 | sotrastaurin -0.044 | alvocidib 0.031 | Tubastatin A -0.036 | [8] 0.013 | defactinib -0.019 | rucaparib 0.087 | [9] -0.005 | encorafenib 0.037 | [10] -0.024

ACSL3 (UniProt O95573)
Chain of UniProt O95573 (O95573 whole entry, looked up): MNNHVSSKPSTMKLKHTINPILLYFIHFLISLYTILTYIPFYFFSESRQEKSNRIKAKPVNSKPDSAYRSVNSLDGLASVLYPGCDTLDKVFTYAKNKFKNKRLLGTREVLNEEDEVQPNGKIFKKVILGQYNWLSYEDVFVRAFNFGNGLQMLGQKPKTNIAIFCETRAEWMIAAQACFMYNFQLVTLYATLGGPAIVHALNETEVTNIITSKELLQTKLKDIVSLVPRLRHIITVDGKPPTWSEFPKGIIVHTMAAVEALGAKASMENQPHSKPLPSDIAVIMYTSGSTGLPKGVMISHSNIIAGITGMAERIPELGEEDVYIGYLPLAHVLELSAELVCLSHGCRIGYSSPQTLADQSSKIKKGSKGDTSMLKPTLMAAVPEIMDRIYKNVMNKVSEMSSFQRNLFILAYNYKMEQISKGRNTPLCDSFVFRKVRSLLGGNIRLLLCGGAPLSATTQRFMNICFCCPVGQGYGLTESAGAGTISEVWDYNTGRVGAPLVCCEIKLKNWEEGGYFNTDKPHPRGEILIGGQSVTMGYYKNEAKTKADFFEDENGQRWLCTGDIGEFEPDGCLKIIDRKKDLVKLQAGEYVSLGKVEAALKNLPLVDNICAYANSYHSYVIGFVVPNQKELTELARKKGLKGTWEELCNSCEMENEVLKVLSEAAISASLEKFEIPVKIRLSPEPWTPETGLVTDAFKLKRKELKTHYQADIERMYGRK
active: volasertib -0.23 | rosiglitazone 0.642
inactive: [1] -0.062 | [2] 0.022 | epoxomicin 0.048 | [3] -0.049 | [4] -0.042 | [5] 0.024 | [6] -0.036 | [7] -0.1 | saracatinib 0 | sotrastaurin -0.014 | alvocidib -0.037 | Tubastatin A -0.022 | [8] -0.008 | defactinib -0.043 | rucaparib -0.002 | [9] 0.041 | encorafenib 0.008 | [10] -0.01

AGPAT5 (UniProt Q9NUQ2)
Chain of UniProt Q9NUQ2 (Q9NUQ2 whole entry, looked up): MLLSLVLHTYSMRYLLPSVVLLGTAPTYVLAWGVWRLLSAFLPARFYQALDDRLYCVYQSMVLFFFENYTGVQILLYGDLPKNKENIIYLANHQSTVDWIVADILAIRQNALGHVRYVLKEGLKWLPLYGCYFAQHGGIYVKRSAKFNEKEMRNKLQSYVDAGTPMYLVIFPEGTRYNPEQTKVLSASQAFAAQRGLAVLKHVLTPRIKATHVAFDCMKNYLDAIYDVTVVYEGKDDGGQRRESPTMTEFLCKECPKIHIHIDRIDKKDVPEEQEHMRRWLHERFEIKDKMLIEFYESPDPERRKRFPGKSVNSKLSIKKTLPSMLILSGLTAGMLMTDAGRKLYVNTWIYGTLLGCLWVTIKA
inactive: [1] -0.169 | [2] -0.068 | epoxomicin 0.007 | [3] 0.023 | [4] -0.13 | [5] 0 | rosiglitazone 0.01 | [6] -0.067 | [7] -0.25 | saracatinib 0.016 | sotrastaurin 0.08 | alvocidib -0.085 | Tubastatin A -0.075 | [8] -0.021 | defactinib 0.011 | rucaparib 0.012 | [9] 0.083 | encorafenib -0.011 | [10] -0.019
active: volasertib -0.281

ATP6V1F isoform 2 (UniProt Q16864)
Chain of UniProt Q16864 (Q16864 whole entry, looked up): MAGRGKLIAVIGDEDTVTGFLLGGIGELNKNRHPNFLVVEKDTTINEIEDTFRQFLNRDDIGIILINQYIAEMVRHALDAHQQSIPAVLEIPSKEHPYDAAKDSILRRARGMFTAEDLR
inactive: [1] 0.01 | volasertib -0.036 | [2] -0.043 | [3] -0.02 | [4] 0.02 | [5] 0.165 | rosiglitazone 0.003 | [6] 0.033 | [7] 0.056 | saracatinib -0.198 | sotrastaurin 0.092 | alvocidib -0.174 | Tubastatin A 0.11 | [8] 0.031 | defactinib 0.007 | rucaparib -0.037 | [9] -0.129 | encorafenib -0.039 | [10] 0.238
active: epoxomicin 0.525

ARRDC1 (UniProt Q8N5I2)
inactive: [1] -0.063 | volasertib -0.137 | [2] -0.09 | epoxomicin -0.057 | [3] 0.09 | [4] 0 | [5] 0.023 | rosiglitazone -0.072 | [6] -0.038 | [7] 0.027 | saracatinib 0.17 | sotrastaurin -0.026 | alvocidib -0.275 | Tubastatin A 0.004 | [8] -0.06 | defactinib -0.046 | rucaparib 0.075 | [9] -0.02 | encorafenib -0.01 | [10] -0.006

AGO1 (UniProt Q9UL18)
inactive: [1] 0.215 | volasertib 0.124 | [2] -0.1 | epoxomicin -0.148 | [3] -0.029 | [4] 0.032 | [5] 0.098 | rosiglitazone 0.042 | [6] 0.14 | [7] -0.151 | saracatinib -0.066 | sotrastaurin -0.307 | alvocidib 0.141 | Tubastatin A -0.164 | [8] -0.039 | defactinib -0.03 | rucaparib 0.16 | [9] -0.085 | encorafenib 0.086 | [10] -0.036

ARL2BP (UniProt Q9Y2Y0)
Chain of UniProt Q9Y2Y0 (Q9Y2Y0 whole entry, looked up): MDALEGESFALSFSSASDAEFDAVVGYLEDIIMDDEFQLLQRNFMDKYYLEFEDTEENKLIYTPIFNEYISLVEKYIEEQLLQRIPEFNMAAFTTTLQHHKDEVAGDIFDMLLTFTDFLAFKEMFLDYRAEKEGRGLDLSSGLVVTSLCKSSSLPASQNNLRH
active: volasertib -0.682
inactive: [1] -0.222 | [2] 0.023 | epoxomicin -0.008 | [3] -0.022 | [4] -0.048 | [5] 0.032 | rosiglitazone 0.019 | [6] -0.062 | [7] -0.183 | saracatinib 0.093 | sotrastaurin -0.047 | alvocidib -0.021 | Tubastatin A 0.082 | [8] 0.002 | defactinib -0.153 | rucaparib 0.055 | [9] 0.147 | encorafenib -0.12 | [10] -0.055

ACSL1 (UniProt P33121)
Chain of UniProt P33121 (P33121 whole entry, looked up): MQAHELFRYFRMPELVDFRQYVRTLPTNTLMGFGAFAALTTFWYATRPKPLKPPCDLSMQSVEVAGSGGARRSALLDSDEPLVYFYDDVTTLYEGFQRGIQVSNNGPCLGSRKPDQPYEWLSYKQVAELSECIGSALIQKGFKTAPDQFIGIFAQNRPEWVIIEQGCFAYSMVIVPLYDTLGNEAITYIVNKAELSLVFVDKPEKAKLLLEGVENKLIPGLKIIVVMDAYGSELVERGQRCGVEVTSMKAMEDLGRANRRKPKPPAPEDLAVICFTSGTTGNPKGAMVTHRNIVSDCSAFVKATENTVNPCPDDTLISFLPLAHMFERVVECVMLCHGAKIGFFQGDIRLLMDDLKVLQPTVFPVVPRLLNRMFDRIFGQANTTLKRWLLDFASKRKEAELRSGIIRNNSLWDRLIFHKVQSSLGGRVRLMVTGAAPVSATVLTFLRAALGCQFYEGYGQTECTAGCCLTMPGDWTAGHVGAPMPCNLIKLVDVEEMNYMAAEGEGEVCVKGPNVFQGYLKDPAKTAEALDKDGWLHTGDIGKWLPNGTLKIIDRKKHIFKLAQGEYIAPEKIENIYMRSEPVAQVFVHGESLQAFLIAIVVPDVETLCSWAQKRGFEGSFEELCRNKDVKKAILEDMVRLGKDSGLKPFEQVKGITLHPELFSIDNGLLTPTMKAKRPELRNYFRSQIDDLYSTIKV
inactive: [1] -0.09 | volasertib -0.183 | [2] 0.012 | epoxomicin 0.018 | [3] 0.05 | [4] -0.031 | [5] 0 | rosiglitazone 0.003 | [6] -0.064 | saracatinib 0 | sotrastaurin 0.029 | alvocidib -0.083 | Tubastatin A -0.075 | [8] -0.003 | defactinib -0.025 | rucaparib -0.021 | [9] -0.025 | encorafenib 0.031 | [10] 0.042
active: [7] -0.393

BZW2 (UniProt Q9Y6E2)
active: volasertib -0.367 | [7] -0.298
inactive: [1] -0.193 | [2] 0.042 | epoxomicin 0.043 | [3] -0.019 | [4] -0.016 | [5] 0.02 | rosiglitazone 0.046 | [6] -0.037 | saracatinib -0.007 | sotrastaurin -0.032 | alvocidib -0.086 | Tubastatin A -0.004 | [8] -0.006 | defactinib -0.057 | rucaparib -0.022 | [9] 0.001 | encorafenib 0.058 | [10] -0.026

BCCIP (UniProt Q9P287)
inactive: [1] -0.009 | volasertib -0.047 | [2] -0.005 | epoxomicin 0.092 | [3] -0.04 | [4] 0.033 | [5] 0.019 | rosiglitazone 0.042 | [6] 0.047 | [7] -0.043 | saracatinib -0.132 | sotrastaurin 0 | alvocidib 0.065 | Tubastatin A -0.045 | [8] -0.013 | defactinib 0.072 | rucaparib 0.165 | [9] 0.02 | encorafenib 0.076 | [10] -0.049

BRAP (UniProt Q7Z569)
inactive: [1] -0.092 | volasertib -0.23 | [2] 0.033 | epoxomicin -0.093 | [3] -0.02 | [4] 0.086 | [5] 0.02 | rosiglitazone 0.02 | [6] 0.06 | [7] -0.158 | saracatinib -0.04 | sotrastaurin -0.198 | alvocidib -0.042 | Tubastatin A 0.046 | [8] 0.057 | defactinib -0.087 | rucaparib 0.076 | [9] -0.024 | encorafenib 0.042 | [10] -0.064

BUB1B isoform 3 (UniProt O60566)
Chain of UniProt O60566 (O60566 whole entry, looked up): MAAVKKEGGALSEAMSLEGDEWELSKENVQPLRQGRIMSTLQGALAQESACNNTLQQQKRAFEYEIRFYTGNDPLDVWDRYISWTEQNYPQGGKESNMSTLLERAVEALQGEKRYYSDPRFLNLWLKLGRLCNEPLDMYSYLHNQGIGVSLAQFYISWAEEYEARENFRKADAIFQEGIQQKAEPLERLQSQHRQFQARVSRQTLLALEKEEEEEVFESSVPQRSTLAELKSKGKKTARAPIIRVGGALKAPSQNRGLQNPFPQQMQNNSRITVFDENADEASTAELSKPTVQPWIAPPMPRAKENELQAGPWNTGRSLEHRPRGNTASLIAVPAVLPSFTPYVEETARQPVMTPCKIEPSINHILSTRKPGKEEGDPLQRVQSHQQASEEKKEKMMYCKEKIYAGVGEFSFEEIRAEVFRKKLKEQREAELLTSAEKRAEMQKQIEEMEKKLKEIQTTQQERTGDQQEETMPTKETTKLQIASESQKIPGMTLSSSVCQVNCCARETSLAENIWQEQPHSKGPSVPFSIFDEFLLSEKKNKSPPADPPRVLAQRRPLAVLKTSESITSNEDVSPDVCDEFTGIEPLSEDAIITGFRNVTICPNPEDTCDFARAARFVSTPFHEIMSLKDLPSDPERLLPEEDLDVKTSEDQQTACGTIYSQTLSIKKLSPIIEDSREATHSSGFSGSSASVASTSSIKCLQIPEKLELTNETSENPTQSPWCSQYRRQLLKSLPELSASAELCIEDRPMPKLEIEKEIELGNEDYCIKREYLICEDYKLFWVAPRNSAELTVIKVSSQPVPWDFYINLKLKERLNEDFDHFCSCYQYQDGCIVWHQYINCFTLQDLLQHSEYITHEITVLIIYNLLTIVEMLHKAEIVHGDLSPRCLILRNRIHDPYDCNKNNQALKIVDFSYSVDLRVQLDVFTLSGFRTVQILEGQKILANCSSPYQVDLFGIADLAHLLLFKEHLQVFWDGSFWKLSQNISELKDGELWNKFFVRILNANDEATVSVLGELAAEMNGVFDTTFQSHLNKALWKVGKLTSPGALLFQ
active: volasertib -0.66
inactive: [1] -0.127 | [2] 0.056 | epoxomicin 0.02 | [3] -0.055 | [4] 0.043 | [5] 0.065 | rosiglitazone 0.089 | [6] 0.013 | [7] -0.078 | saracatinib -0.071 | sotrastaurin -0.113 | alvocidib -0.074 | Tubastatin A 0.031 | [8] 0.042 | defactinib -0.076 | rucaparib 0.006 | [9] -0.031 | encorafenib 0.097 | [10] -0.029

Source: the supplement of paper PMC10849652
